According to PubChem BioAssay AID743446 (Broad Institute, 2014):
Results with a measured potency or affinity are listed apart. Activity calls are given as the source filed them. No rule for the calls is given here.

experiment: HEK293 cell cytotoxicity, dose response, cytotoxicity control, plate reader, cherry-picked samples (AID 743446); settings: active compounds read low; at 26 µM unless noted

Row | SMILES | max activity
1 | CCCn1c(C)cc(C(=O)CN2C(=O)c3ccccc3S2(=O)=O)c1C | -16% [at 3 µM] (inactive)
2 | Cc1ccccc1-c1ccc([C@H]2[C@@H](CO)N3CCCCN(S(=O)(=O)c4ccc(F)cc4)C[C@@H]23)cc1 | -101% (inactive)
3 | COc1cccc(NC(=O)Nc2cccc(C(=O)O)c2)c1 | -21.7% [at 3 µM] (inactive)
4 | Cc1cnc(NC(=O)c2ccc(OCC3CCCO3)cc2)s1 (centres undefined) | 9% [at 6 µM] (inactive)
5 | COc1ccc(-c2nc(N)n(C(=O)c3cccs3)n2)cc1 | 49.5% (inactive)
6 | COc1ccc(C(=O)Nc2ccc3ccccc3n2)c(OC)c1OC | -6.81% [at 0.1 µM] (inactive)
7 | COc1ccc(S(=O)(=O)Nc2ccc3c(c2)C(=O)N([C@@H](C)CO)C[C@@H](C)[C@H](CN(C)C(=O)Nc2cccc4ccccc24)OCCCC[C@H](C)O3)cc1 | 35.8% [at 12 µM] (inactive)
8 | Cc1noc(C)c1S(=O)(=O)Nc1ccc2c(c1)C(=O)N([C@H](C)CO)C[C@H](C)[C@H](CN(C)C(=O)Nc1ccc(F)cc1)OCCCC[C@@H](C)O2 | 16.1% [at 0.1 µM] (inactive)
9 | Cc1cc(C(=O)Nc2ccc(N3CCCCC3)cc2)no1 | 16% [at 0.195 µM] (inactive)
10 | C[C@@H]1CN([C@H](C)CO)C(=O)c2c(c3ccccc3n2C)-c2ccccc2CO[C@@H]1CN(C)S(=O)(=O)c1ccc(C(F)(F)F)cc1 | -8.56% (inactive)
11 | CCCNC(=O)Nc1ccc2c(c1)C(=O)N(C)C[C@H](OC)[C@H](C)CN(Cc1ccc(-c3ccccn3)cc1)[C@@H](C)CO2 | 32.1% [at 0.75 µM] (inactive)
12 | O=C(Nc1nc2cc3c(cc2s1)OCO3)c1ccco1 | 45.6% [at 0.05 µM] (inactive)
13 | COc1ccc(S(=O)(=O)N2CCN(C(=O)c3ccc(C)o3)CC2)cc1 | 29.4% [at 0.195 µM] (inactive)
14 | Cc1ccc(-c2cc(C(=O)N3CCOCC3)no2)cc1 | -12% [at 6 µM] (inactive)
15 | N#C[C@@H]1[C@H](c2ccc(C#Cc3ccccc3F)cc2)[C@@H](CO)N1C(=O)C1CCCC1 | -15.6% (inactive)
16 | C[C@H](CO)N1C[C@H](C)[C@H](CN(C)Cc2ccncc2)Oc2ncc(C#CCC3CCCCC3)cc2C1=O | 18.1% [at 3 µM] (inactive)
17 | O=C(O)c1ccc(-c2noc(-c3ccccc3Cl)n2)cc1 | -20.2% [at 6 µM] (inactive)
18 | c1ccc(-n2nnc3c(N4CCOCC4)ncnc32)cc1 | 32.3% [at 0.8 µM] (inactive)
19 | CC(C)(C)NC(=O)c1cccc(NC(=O)c2ccc3c(c2)C(=O)N(C(C)(C)C)C3=O)c1 | 27.3% [at 0.195 µM] (inactive)
20 | O=C(c1ccc2c(c1)OCCO2)C1CCN(S(=O)(=O)c2ccc(F)cc2)CC1 | 25.1% [at 0.1 µM] (inactive)

Row | SMILES | max activity
21 | COc1ccc(-c2noc(CCC(=O)N3CCN(c4ccc(Cl)cc4)CC3)n2)cc1 | 26.2% [at 12 µM] (inactive)
22 | C=CCNc1nc(-c2cc3ccccc3o2)cs1 | -11.4% [at 0.8 µM] (inactive)
23 | CCCc1nc(SCC(=O)N2CCC(Cc3ccccc3)CC2)c2c(=O)n(C)c(=O)n(C)c2n1 | 11.8% [at 0.05 µM] (inactive)
24 | O=C(CN1C(=O)c2ccccc2S1(=O)=O)c1ccccc1F | 74.6% (inactive)
25 | C[C@H](CO)N1C[C@H](C)[C@H](CN(C)C(=O)Nc2ccc(C(F)(F)F)cc2)OCCCC[C@H](C)Oc2ccc(NC(=O)NC3CCCCC3)cc2C1=O | 66% (inactive)
26 | O=C(c1cc(-c2ccc(Cl)cc2Cl)on1)N1CCCC1 | 9.97% [at 0.8 µM] (inactive)
27 | O=c1[nH]c(CSc2ccccn2)nc2c1oc1ccccc12 | -17.8% (inactive)
28 | COc1cccc(-c2ccc(C3[C@@H]4CN(C(=O)C5CC5)C[C@H]3N4)cc2)c1 (some centres undefined) | 15.1% [at 3 µM] (inactive)
29 | O=C(O)c1ccc(Nc2nc3c(s2)CCCC3)cc1 | 49.8% [at 12 µM] (inactive)
30 | CCN(C(=O)COC(=O)C12CC3CC(CC(O)(C3)C1)C2)c1c(N)n(Cc2ccccc2)c(=O)[nH]c1=O | 34% [at 0.1 µM] (inactive)
31 | Cc1ccc(S(=O)(=O)N(C)C[C@H]2Oc3cc(Br)ccc3S(=O)(=O)N([C@H](C)CO)C[C@H]2C)cc1 | 10.1% [at 1.6 µM] (inactive)
32 | COc1ccccc1CN(C)C[C@@H]1OCc2cnnn2CCCC(=O)N([C@H](C)CO)C[C@H]1C | 11% [at 0.38 µM] (inactive)
33 | CN(C)c1cccc(C(=O)Nc2nc3ccccc3[nH]2)c1 | 39.2% [at 12 µM] (inactive)
34 | N#Cc1cccc(-c2ccc([C@@H]3[C@H](CO)N4CCCCN(C(=O)Nc5cccc(F)c5)C[C@@H]34)cc2)c1 | 4.74% [at 12 µM] (inactive)
35 | O=C(CC1CS(=O)(=O)CC1CC(=O)Nc1ccc2c(c1)OCCO2)Nc1ccc2c(c1)OCCO2 (centres undefined) | 38.3% [at 0.8 µM] (inactive)
36 | CC(C)C(=O)N1CCN(c2ccc(NC(=O)COc3ccccc3[N+](=O)[O-])cc2)CC1 | -46.9% (inactive)
37 | O=C(c1cc(-c2ccc(Cl)cc2Cl)on1)N1CCOCC1 | 14.9% [at 0.05 µM] (inactive)
38 | O=C(Nc1ccc(N2CCN(C(=O)c3ccc(Cl)cc3)CC2)cc1)c1cc2ccccc2o1 | 21.1% [at 0.05 µM] (inactive)
39 | O=C(O)c1cccc(N/N=C/c2cccs2)c1 | 58.2% [at 6 µM] (inactive)
